PubChem BioAssay (NCATS)
Values joined by “and” are separate entries in the source; they are usually repeats but may differ in a detail not shown here. Identical values can stand only once. Results filed as inconclusive are left out. Active and inactive are the calls of the source. Unless noted, calls follow the shape of the dose curve; as a rule, active = well fitted curve in the direction sought with a large enough effect; inconclusive = small, poorly fitted or top-dose-only effect, or another doubt; inactive = no such curve, though single readings can be large; an effect the other way counts as inactive or inconclusive.

Assays:
[1] = target: ATP-dependent DNA helicase Q1 (Homo sapiens) (UniProt P46063); test: qHTS Validation Assay for Inhibitors of RecQ-Like Dna Helicase 1 (RECQ1) (AID 2353); also: potency is read from the fitted curve at half-maximal effect
Method in brief: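 RECQ1T1 50 nM; forked duplex (20 bp + 30-nt ss tails) 200 nM, ATP 2 mM final; pH 8.0, 2 mM MgCl2, 2.5 ug/ml poly(dI-dC); 15 min compound preincubation; discontinuous kinetic read over 2 h at RT.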

[2] = target: RecQ-like DNA helicase BLM (Homo sapiens) (UniProt P54132); test: qHTS Validation Assay for Inhibitors of Bloom's syndrome helicase (BLM) (AID 2364); also: potency is read from the fitted curve at half-maximal effect
Method in brief: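 50 nM BLM preincubated 15 min at room temperature with compound in pH 8.0 Tris buffer containing 2.5 ug/ml poly(dI-dC); started with 200 nM TAMRA/BHQ-2 forked duplex and 2 mM ATP (final). Unwinding read as TAMRA fluorescence increase, two reads 2 h apart.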

[3] = Cytometric Cell-Based qHTS for Inhibitors of the mTORC1 Signaling Pathway in MEF (Tsc2-/-, p53-/-) Cells (AID 2660); also: potency is read from the fitted curve at half-maximal effect
Method in brief: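 Readout: Alexa-488 phospho-rpS6 (Ser235/236) intensity divided by PI intensity, thresholded against 7.5 nM rapamycin wells and reported as % positive cells. PI cell count served as the viability measure. Compound exposure was 24 hrs at 37 degree Celsius.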

[4] = High Content Imaging Cell-Based qHTS for Inhibitors of the mTORC1 Signaling Pathway in MEF Cells (AID 2667);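 also: Tsc2-/- p53-/- MEFs stably re-expressing wild-type Tsc2 exposed 24 h; series mostly up to about 38 µM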
Method in brief: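 Read-out is the share of phospho-rpS6-positive cells per well, from Hoechst-normalized Alexa-488 Ser235/236 staining imaged on IN Cell. Cells: WT Tsc2-expressing Tsc2-/-, p53-/- MEFs exposed to compound for 24 hrs.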

[5] = Cytometry Cell-Based qHTS for Inhibitors of the mTORC1 Signaling Pathway in MEF cells (AID 2668);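 also: Tsc2-/- p53-/- mouse embryonic fibroblasts stably re-expressing wild-type Tsc2; percent cells positive for phospho-rpS6 Ser235/236 relative to propidium iodide stain; series mostly up to about 38 µM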
Method in brief: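 Phospho-rpS6 (Ser235/236) immunofluorescence over PI signal, scored as % positive cells using thresholds from 7.5 nM rapamycin and DMSO wells, after 24 h compound exposure of WT-Tsc2-rescued Tsc2-/-, p53-/- MEFs. PI cell count recorded for viability.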

[6] = target: Ubiquitin carboxyl-terminal hydrolase 2 (Homo sapiens) (UniProt O75604); test: qHTS Validation Assay for Inhibitors of Ubiquitin-specific Protease USP2a Using CHOP2 as the Reporter (AID 463106)
Method in brief: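 Fluorescence read-out at Ex 485nm/Em 531nm after 60min RT, following addition of 25nM Ub-CHOP2 plus 25nM reporter substrate to USP2 core (10nM) pretreated 30min with compound. Data normalized to NEM full inhibition; concentration-response curves fitted.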

[7] = target: Tumor susceptibility gene 101 protein (Homo sapiens) (UniProt Q99816); test: qHTS Validation Assay for Iinhibitors of HIV-1 Budding by Blocking the Interaction of PTAP/TSG101 (AID 485342; calls by dose curve)
Method in brief: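 Fluorescence polarization of 50 nM FITC-PTAP peptide bound to 10 uM Tsg101 binding domain was read after 20 min room-temperature incubation with compounds, in 10 mM HEPES pH 7.5, 0.15 M NaCl, 0.01% Tween 20.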

[8] = qHTS Validation Assay to Find Inhibitors of Chronic Active B-Cell Receptor Signaling (AID 485345; active = well fitted curve in the direction sought with a large enough effect in the main read-out, with a control signal flat, not every such curve was filed as active)
Method in brief: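 TMD8 ABC-DLBCL cells stably carrying doxycycline-inducible IkappaBalpha–green luciferase fusion plus unfused red luciferase; compounds 46 uM to 3 nM, 4 h at 37C with doxycycline. Corrected green/red luminescence ratio normalized to 10 uM MG-132 and basal cell wells; curves fitted.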

[9] = target: Beta-2 adrenergic receptor (Homo sapiens) (UniProt P07550); test: qHTS validation assay of beta-arrestin-biased ligands of beta2-adrenergic receptor (AID 485366)
Method in brief: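 Agonist activity is measured as luciferase luminescence downstream of beta-arrestin recruitment to recombinant beta2-AR in Tango cells. Exposure lasts 18 hr at 37 degrees C, and curves are categorized by r2, response size and activity.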

[10] = target: ATP-dependent 6-phosphofructokinase (Trypanosoma brucei brucei) (UniProt O15648); test: qHTS Validation Assay to Find Inhibitors of T. brucei phosphofructokinase (AID 485368); also: potency is read from the fitted curve at half-maximal effect
Method in brief: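 Inhibition derived from concentration-response curves of luminescence, ranked by r2, response size and curve class; the underlying reaction used 1.25 nM PFK, 0.1 mM ATP and 0.5 mM F6P, 45 min, room temperature.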

[11] = Quantitative high throughput screen for delayed death inhibitors of the malarial parasite plastid, 96 hour incubation (AID 488745); also: nearly all actives have a fitted effect of over 70% in size; also: potency is read from the fitted curve at half-maximal effect
Method in brief: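 Decreased firefly luciferase luminescence indicates inhibited growth of reporter-integrated P. falciparum after two generations (96 h, 37 C, 5% CO2). Infected erythrocytes at 0.1% parasitemia, 2% hematocrit, in Albumax-supplemented RPMI 1640.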

[12] = Quantitative high throughput screen for delayed death inhibitors of the malarial parasite plastid, 48 hour incubation (AID 488752); also: nearly all actives have a fitted effect of over 65% in size; also: potency is read from the fitted curve at half-maximal effect
Method in brief: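 One-generation (48 h) growth assay: a decrease in luciferase signal from an integrated reporter in P. falciparum-infected red cells (0.1% parasitemia, 2% hematocrit) after compound exposure at 37 C indicates parasite inhibition.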

[13] = target: Thioredoxin reductase 1, cytoplasmic (Rattus norvegicus) (UniProt O89049); test: qHTS Assay for Substrates of Mammalian Selenoprotein Thioredoxin Reductase 1 (TrxR1) (AID 488772);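 also: series mostly up to about 57 µM; a drop in NADPH fluorescence below the no-compound background marks a TrxR1 substrate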
Method in brief: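 In this dual-purpose format, potential substrates are identified from the first fluorescence read after selenite addition, not from the 8-minute delta. Rat enzyme is preincubated with NADPH and then with compound at ~22 deg C.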

[14] = target: Flap endonuclease 1 (Homo sapiens) (UniProt P39748); test: qHTS Validation Assay for the Inhibitors of Human Flap endonuclease 1 (FEN1) (AID 488816); also: potency is read from the fitted curve at half-maximal effect
Method in brief: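 Enzyme reagent 10 nM; cpds pinned; 15 min RT preinc.; substrate 50 nM final; reads t=0 and 15 min; no-enzyme buffer wells as neg. control; normalized data, 4-parameter Hill fit.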

[15] = target: M-phase phosphoprotein 8 (Homo sapiens) (UniProt Q99549); test: qHTS Validation Assay for Inhibitors for MPP8 Chromodomain Interactions with Methylated Histone Tails (AID 488949); also: nearly all actives have a fitted effect of over 55% in size; also: potency is read from the fitted curve at half-maximal effect
Method in brief: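 AlphaScreen proximity signal from streptavidin donor and Ni-chelate acceptor beads (10 ug/mL each) reported binding of MPP8 to trimethyl-K9 H3(1-18) peptide, both at 50 nM. The complex formed 30 min before a 30 min compound exposure at room temperature, in PBS pH 7.4.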

[16] = target: Chromobox protein homolog 1 (Homo sapiens) (UniProt P83916); test: qHTS Validation Assay for Inhibitors of HP1-beta Chromodomain Interactions with Methylated Histone Tails (AID 488953); also: nearly all actives have a fitted effect of over 50% in size; also: potency is read from the fitted curve at half-maximal effect
Method in brief: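 AlphaScreen proximity signal from streptavidin donor and nickel chelate acceptor beads (final 10 ug/mL) after 30 min dark incubation. Compounds had 30 min at room temperature with preformed complex of 50 nM HP1-beta and 50 nM b-H3(1-18)K9me3 in PBS pH 7.4 with 0.01% Tween-20.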

[17] = target: Methanococcus maripaludis chaperonin (MmCpn) (UniProt Q6LX38); test: High-Throughput Screening for Modulators of Cytosolic Chaperonin Activity: MmCpn Primary Screen (AID 488978);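 also: 50 nM MmCpn enzyme hydrolysing 30 µM ATP at 37 °C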
Method in brief: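 ATPase activity of 50 nM MmCpn was assayed with 30 uM ATP, 10 minutes at 37C, after a 5 min compound preincubation at room temperature. ADP production was read as HTRF emission at 590 and 665 nm.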

[18] = target: Transient receptor potential cation channel subfamily V member 1 (Homo sapiens) (UniProt Q8NER1); test: HTS Assay for Compounds that Act as Enhancers of the Vanilloid Receptor 1 (AID 488979)
Method in brief: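 TRPV1 cells loaded with Fluo-8 calcium dye; compound added and Ca2+ signal (ex 480/em 520 nm) followed 3 min, then capsaicin at EC20 added and read 2 more min to detect enhancement.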

[19] = target: Thioredoxin reductase 1, cytoplasmic (Rattus norvegicus) (UniProt O89049); test: qHTS Assay for Inhibitors of Mammalian Selenoprotein Thioredoxin Reductase 1 (TrxR1) (AID 488773); conditions: Potency: inhibition; also: nearly all actives have a fitted effect of over 40% in size; also: potency is read from the fitted curve at half-maximal effect
Method in brief: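 Inhibition is scored from the loss of NADPH fluorescence between first and last reads of an 8-min kinetic run. Selenite (400 uM) was the substrate, added after 15 min compound preincubation at room temperature.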

Measured: Potency

RecQ-like DNA helicase BLM (Homo sapiens), sequence (P54132 whole entry, looked up): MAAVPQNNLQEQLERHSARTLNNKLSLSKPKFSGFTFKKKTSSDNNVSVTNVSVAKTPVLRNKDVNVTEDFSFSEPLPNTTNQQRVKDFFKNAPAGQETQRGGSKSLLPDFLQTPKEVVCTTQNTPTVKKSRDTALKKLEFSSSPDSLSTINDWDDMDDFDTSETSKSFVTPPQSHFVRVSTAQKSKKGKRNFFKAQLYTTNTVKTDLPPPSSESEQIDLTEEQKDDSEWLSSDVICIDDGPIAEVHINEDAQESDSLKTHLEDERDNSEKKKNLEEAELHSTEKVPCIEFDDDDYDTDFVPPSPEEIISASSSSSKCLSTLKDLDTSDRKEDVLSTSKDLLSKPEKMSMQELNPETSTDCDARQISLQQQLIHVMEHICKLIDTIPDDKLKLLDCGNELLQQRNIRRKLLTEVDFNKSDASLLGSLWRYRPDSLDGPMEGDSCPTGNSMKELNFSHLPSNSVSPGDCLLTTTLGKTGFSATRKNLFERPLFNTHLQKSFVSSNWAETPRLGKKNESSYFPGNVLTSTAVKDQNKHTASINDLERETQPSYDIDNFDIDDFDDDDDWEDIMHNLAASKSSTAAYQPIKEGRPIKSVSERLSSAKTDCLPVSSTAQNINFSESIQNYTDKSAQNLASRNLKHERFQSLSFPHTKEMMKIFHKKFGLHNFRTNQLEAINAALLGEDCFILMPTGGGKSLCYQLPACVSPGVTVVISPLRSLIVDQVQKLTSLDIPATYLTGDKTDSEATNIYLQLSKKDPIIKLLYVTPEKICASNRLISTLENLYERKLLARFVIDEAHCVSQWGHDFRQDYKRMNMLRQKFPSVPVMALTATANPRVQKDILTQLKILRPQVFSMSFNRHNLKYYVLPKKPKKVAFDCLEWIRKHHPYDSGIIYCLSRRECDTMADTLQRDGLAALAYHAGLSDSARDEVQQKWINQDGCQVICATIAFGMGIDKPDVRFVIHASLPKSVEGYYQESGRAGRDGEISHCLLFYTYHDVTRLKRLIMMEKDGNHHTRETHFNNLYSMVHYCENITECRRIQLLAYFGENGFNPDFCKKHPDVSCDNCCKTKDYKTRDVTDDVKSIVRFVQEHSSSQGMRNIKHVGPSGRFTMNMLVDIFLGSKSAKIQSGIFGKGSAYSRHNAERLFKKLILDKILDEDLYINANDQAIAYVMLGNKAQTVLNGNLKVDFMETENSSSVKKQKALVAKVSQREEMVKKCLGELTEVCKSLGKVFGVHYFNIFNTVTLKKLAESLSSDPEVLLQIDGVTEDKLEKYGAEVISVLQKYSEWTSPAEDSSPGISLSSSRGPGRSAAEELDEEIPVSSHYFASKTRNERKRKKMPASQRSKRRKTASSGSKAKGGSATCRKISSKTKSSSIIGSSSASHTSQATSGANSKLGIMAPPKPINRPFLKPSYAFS
Methanococcus maripaludis chaperonin (MmCpn), sequence (Q6LX38 1-543): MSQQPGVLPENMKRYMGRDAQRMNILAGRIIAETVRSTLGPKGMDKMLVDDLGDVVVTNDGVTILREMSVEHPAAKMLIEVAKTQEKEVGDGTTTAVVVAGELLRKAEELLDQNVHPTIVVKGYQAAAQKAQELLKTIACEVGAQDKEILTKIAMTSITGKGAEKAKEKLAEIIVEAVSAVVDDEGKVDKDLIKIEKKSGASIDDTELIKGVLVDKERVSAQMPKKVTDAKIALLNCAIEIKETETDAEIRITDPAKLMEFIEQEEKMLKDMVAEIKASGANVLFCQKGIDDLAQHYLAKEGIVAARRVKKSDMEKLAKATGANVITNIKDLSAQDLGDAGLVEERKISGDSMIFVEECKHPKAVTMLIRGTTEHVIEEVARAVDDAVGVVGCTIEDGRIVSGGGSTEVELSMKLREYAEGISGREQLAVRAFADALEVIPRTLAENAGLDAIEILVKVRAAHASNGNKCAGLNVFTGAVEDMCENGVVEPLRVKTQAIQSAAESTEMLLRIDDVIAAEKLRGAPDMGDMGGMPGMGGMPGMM
Ubiquitin carboxyl-terminal hydrolase 2 (Homo sapiens), sequence (O75604 whole entry, looked up): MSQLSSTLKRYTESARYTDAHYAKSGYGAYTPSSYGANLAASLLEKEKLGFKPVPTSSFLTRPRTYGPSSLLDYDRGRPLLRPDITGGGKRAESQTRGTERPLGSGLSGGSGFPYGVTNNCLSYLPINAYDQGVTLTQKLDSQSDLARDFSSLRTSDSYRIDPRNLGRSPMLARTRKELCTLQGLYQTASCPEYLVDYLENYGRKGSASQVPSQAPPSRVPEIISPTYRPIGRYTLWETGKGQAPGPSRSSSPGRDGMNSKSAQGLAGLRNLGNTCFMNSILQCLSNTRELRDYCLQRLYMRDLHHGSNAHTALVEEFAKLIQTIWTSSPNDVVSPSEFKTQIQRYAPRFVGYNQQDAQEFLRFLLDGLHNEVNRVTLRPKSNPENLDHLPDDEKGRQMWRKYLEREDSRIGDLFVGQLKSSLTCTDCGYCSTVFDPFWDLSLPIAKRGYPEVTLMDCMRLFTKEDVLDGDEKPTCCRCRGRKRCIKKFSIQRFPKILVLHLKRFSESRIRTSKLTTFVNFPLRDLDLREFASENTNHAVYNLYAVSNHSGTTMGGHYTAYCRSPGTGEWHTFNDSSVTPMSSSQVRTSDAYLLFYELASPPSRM
Transient receptor potential cation channel subfamily V member 1 (Homo sapiens), sequence (Q8NER1 whole entry, looked up): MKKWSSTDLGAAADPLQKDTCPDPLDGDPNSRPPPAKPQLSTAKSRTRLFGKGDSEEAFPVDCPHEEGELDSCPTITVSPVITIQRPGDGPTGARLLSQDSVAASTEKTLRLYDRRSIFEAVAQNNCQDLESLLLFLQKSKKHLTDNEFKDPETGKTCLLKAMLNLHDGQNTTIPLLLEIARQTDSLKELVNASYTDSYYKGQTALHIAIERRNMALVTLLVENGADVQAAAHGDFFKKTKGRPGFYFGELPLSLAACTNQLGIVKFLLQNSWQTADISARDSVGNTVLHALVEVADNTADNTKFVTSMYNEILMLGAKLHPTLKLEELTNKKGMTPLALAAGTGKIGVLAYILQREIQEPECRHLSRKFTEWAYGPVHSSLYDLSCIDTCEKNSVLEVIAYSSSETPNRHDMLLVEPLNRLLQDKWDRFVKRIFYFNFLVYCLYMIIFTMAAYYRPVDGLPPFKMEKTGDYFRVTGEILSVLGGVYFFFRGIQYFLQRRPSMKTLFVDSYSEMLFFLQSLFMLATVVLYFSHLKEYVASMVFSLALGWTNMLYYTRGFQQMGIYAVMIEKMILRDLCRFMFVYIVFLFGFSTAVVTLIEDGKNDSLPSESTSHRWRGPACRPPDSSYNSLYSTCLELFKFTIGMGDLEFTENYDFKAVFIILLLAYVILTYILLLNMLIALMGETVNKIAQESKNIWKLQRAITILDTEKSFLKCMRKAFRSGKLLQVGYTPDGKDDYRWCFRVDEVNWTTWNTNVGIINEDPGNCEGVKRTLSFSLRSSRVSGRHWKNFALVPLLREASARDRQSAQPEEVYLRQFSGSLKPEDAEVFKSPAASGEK
M-phase phosphoprotein 8 (Homo sapiens), sequence (Q99549 whole entry, looked up): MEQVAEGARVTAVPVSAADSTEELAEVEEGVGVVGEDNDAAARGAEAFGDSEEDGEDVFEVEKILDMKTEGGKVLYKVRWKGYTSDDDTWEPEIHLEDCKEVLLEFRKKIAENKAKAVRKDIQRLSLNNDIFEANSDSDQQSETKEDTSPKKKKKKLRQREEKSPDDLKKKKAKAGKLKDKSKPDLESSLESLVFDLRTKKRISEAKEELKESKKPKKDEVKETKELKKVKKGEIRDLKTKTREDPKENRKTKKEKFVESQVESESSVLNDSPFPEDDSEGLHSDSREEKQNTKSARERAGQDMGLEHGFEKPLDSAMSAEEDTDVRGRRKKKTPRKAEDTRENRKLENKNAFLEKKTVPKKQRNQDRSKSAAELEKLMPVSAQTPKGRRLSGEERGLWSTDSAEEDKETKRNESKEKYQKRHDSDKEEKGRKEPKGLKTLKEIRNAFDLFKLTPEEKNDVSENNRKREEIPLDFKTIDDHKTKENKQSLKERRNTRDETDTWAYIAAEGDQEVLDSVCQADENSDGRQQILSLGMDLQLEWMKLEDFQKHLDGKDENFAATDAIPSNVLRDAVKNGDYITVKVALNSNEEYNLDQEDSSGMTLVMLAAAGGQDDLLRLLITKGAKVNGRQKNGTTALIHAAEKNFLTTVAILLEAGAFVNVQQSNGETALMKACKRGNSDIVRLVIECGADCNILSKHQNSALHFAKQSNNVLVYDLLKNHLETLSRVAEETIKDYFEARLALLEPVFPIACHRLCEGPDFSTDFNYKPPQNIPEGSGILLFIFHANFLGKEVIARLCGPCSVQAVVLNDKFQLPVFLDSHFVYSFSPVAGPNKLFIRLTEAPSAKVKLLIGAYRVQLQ
ATP-dependent 6-phosphofructokinase (Trypanosoma brucei brucei), sequence (O15648 whole entry, looked up): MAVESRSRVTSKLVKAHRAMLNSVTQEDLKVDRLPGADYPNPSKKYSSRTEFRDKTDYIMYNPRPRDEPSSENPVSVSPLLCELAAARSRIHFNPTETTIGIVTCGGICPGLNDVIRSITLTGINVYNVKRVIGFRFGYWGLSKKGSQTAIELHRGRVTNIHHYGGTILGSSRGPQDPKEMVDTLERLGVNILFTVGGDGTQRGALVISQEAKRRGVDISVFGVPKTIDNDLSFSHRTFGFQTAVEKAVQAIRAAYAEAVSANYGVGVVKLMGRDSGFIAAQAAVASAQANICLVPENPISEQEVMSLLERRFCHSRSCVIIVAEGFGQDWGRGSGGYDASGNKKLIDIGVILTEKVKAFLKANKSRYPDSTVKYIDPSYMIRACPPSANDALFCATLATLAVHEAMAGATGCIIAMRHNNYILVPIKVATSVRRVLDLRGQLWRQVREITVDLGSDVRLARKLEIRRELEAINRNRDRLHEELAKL
Chromobox protein homolog 1 (Homo sapiens), sequence (P83916 whole entry, looked up): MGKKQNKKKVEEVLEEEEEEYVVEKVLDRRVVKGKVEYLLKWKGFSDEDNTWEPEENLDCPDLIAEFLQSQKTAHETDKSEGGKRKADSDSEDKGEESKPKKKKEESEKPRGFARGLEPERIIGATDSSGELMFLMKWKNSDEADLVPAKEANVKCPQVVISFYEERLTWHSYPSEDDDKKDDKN

O=C(CCc1ccc(O)cc1)c1c(O)cc(O)cc1O
inactive: [1] | [2] | [3] | [4] | [5] | [6] | [7] | [8] | [9] | [10] | [11] | [12] | [13] | [14] | [15] | [16] | [17] | [18]

CC(=O)O[C@H]1C(=O)[C@@]2(C)C([C@H](OC(=O)c3ccccc3)[C@]3(O)C[C@H](OC(=O)[C@H](O)[C@@H](NC(=O)c4ccccc4)c4ccccc4)C(C)=C1C3(C)C)[C@]1(OC(C)=O)CO[C@@H]1C[C@@H]2O (stereo partly specified)
inactive: [1] | [3] | [6] | [7] | [8] | [9] | [10] | [13] | [19] | [14] | [15] | [16] | [17] | [18]
active: [11] 0.117 µM | [12] 0.117 µM

Nc1nc(N)c(N=O)c(OCC2CCCCC2)n1
inactive: [6] | [7] | [9] | [10] | [13] | [19] | [14] | [15] | [17]
active: [3] 14.7 µM

Cc1c(OCC(F)(F)F)ccnc1CS(=O)c1nc2ccccc2[nH]1 (stereo unspecified)
inactive: [1] | [2] | [3] | [4] | [5] | [6] | [7] | [8] | [9] | [13] | [19] | [14] | [17] | [18]

Nc1ccn([C@@H]2O[C@H](CO)[C@@H](O)C2O)c(=O)n1 (stereo partly specified)
inactive: [6] | [7] | [8] | [9] | [13] | [19] | [14] | [15] | [16] | [17]

O=C(NCC1CCCCN1)c1cc(OCC(F)(F)F)ccc1OCC(F)(F)F (stereo unspecified)
inactive: [1] | [2] | [11] | [12] | [15] | [18]

NCCCCNCCCN
inactive: [1] | [2] | [4] | [5] | [6] | [7] | [8] | [9] | [10] | [11] | [12] | [13] | [19] | [14] | [15] | [16] | [17] | [18]

CC1(C)NC(=O)N(c2ccc([N+](=O)[O-])c(C(F)(F)F)c2)C1=O
inactive: [1] | [2] | [3] | [4] | [5] | [6] | [7] | [8] | [9] | [10] | [11] | [12] | [13] | [19] | [14] | [15] | [16] | [17] | [18]

O=C(c1ccccc1)c1ccc2n1CCC2C(=O)O (stereo unspecified)
inactive: [1] | [3] | [4] | [5] | [6] | [7] | [8] | [9] | [10] | [11] | [12] | [19] | [14] | [15] | [17] | [18]

O=c1ccc2ccc(O)c(O)c2o1
inactive: [1] | [2] | [3] | [4] | [5] | [6] | [7] | [8] | [9] | [13] | [19] | [17] | [18]
active: [11] 14.7 µM | [14] 9.47 µM

O=C1c2c(O)cc(O)cc2OC(c2ccc(O)c(O)c2)C1O (stereo unspecified)
active: [19] 8.44 µM | [14] 2.67 µM | [16] 0.0084 µM
inactive: [1] | [3] | [4] | [5] | [6] | [7] | [8] | [9] | [12] | [13] | [15] | [17] | [18]

COc1ccc2cc([C@H](C)C(=O)O)ccc2c1
active: [16] 0.006 µM
inactive: [1] | [2] | [3] | [4] | [5] | [6] | [7] | [8] | [11] | [12] | [13] | [19] | [14] | [17] | [18]

Nc1nc(OCc2ccccc2)c2[nH]cnc2n1
inactive: [1] | [3] | [4] | [5] | [6] | [7] | [9] | [11] | [12] | [13] | [19] | [14] | [15] | [16] | [17] | [18]

O=c1c(O)c(-c2ccc(O)cc2O)oc2cc(O)cc(O)c12
active: [14] 2.38 µM | [15] 39.8 µM | [16] 39.8 µM
inactive: [1] | [3] | [4] | [5] | [7] | [8] | [9] | [11] | [12] | [13] | [19] | [17]

O=c1c(O)c(-c2cc(O)c(O)c(O)c2)oc2cc(O)cc(O)c12
active: [1] 0.891 µM | [2] 14.1 µM | [10] 3.01 µM | [19] 13.4 µM | [14] 1.5 µM | [15] 6.31 µM and 8.44 µM | [16] 14.1 µM
inactive: [3] | [7] | [8] | [9] | [11] | [12] | [13] | [17] | [18]
